# Screening results: PubChem, several laboratories
# Bfl-1 A1 inh: inhibitors of the anti-apoptotic protein A1, read as caspase activation. AID 2462. caspase activation, % (no concentration beside the values). actives 0.066% (n = 330,000). MEF A1-2A-BIM cells, Caspase-Glo 3/7 luminescence, 3 h; percent of clofoctol response, vehicle zero;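 active = over half of replicate activation scores above 10%, or exactly half above 10 with the replicate mean above 10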
# aDG glyco act: increases alpha dystroglycan glycosylation; Pro5-aDG cells, alpha-DG glycosylation AlphaScreen (IIH6); 0% Pro5, 100% B10-LARGE cell signal; activation, % at 10 µM; actives 0.22% (n = 360,000); AID 624168;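 active = activation of at least 8% versus controls, or a plate z-score of at least 8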;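 note: Pro5 are CHO cells carrying HIG-tagged alpha-DG that lacks glycosylation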
# AI-2 QS mod: modulates the Vibrio harveyi AI-2 quorum sensing system; Vibrio harveyi JMH597 AI-2 luminescence/OD600 ratio, 9 h; hits give low values; strain lacks LuxN and CqsS sensors; 0 = neutral-control median; activity change, % at 7.5 µM; actives 0.4% (n = 300,000); AID 2094; in the data active = activity change below about -75%, passing the limit was not always enough;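 note: luminescence divided by OD600 gain over 9 h not by final OD600 alone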
# SUMO Mot1 rescue: blocks SUMOylation pathway, rescuing yeast Mot1-301 growth | S. cerevisiae Mot1-301 growth rescue, ATP luminescence, 38.5C; percent above DMSO median, 100 means doubled | growth rescue, % at 18.8 µM | actives 1% (n = 320,000) | AID 2716;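 active = every valid replicate shows activation above 250% relative to neutral control wells; inactive = the rest, any valid replicate at or below 250%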;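 note: OY570 slx delta 5 strain wells were the positive control but not used for scaling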
# ARNT-TACC3 inh: disrupts binding between human ARNT and TACC3; actives 0.66% (n = 390,000); inhibition, % at 9.99 µM; AlphaScreen His-ARNT PAS-B/GST-TACC3 binding, luminescence; TACC3 fragment carries E629A point mutation; Q9Y6A5; AID 623870;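 active = mean inhibition of replicates at least 50% and at least half of replicates each reaching 50%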;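 note: 0% = complete ARNT plus TACC3 wells and 100% = ARNT alone without TACC3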
# ARNT Alpha ctr: interferes with AlphaScreen signal, flagging false ARNT-TACC3 hits | shares compounds with ARNT-TACC3 inh | His-ARNT PASB-GST AlphaScreen artifact counter-screen, luminescence | AC50, µM (top dose mostly 68 µM), inactives show at the highest dose activity change, negative = signal decrease | actives 50% (n = 1,200);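 active = every separate test run was called active for a drop in luminescence, with AC50 within twice the top valid dose, actives reach about 71 µM in these data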
# aDG conf: confirmation of alpha dystroglycan glycosylation activators | shares compounds with aDG glyco act | Pro5-aDG cells, alpha-DG glycosylation, IIH6 AlphaLISA; scaled to LARGE-overexpressing B10 cells as 100% | activation, % at 10 µM (by protocol) | actives 17% (n = 600) | AID 651671;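 active = activation of at least 7% in one or more replicates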;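 note: cells exposed to compound for two days before detection; 0% = DMSO-treated Pro5 cells and 100% = DMSO-treated B10-LARGE cells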
# * hit, by the source's call; . = no result shown; + = active, no number; [ ] = another dose, or the depositor's remark. A selection: hits, their analogues and other compounds. The true share with any hit is near 1.8%.
SMILES,Bfl-1 A1 inh,aDG glyco act,AI-2 QS mod,SUMO Mot1 rescue,ARNT-TACC3 inh,ARNT Alpha ctr,others
COc1ccc(NS(=O)(=O)c2ccc(C)cc2)c([N+](=O)[O-])c1,1,0,13,399,1,.,
C[C@@H]1CN([C@@H](C)CO)C(=O)c2cc(NC(=O)CCN3CCOCC3)ccc2O[C@@H]1CN(C)Cc1ccncc1,.,.,.,.,51*,-7%[38 µM],
O=C(Nc1cc(S(=O)(=O)N2CCOCC2)ccc1N1CCOCC1)c1ccc([N+](=O)[O-])s1,0,3,.,-24,.,.,
Cc1cc(C)c(C(N)=O)c(Nc2cccc3ccccc23)n1,0,5.7*,33,2,68*,-9%,aDG conf=0
NS(=O)(=O)c1ccc(CCNCc2cc(Cl)ccc2OCc2ccccc2)cc1,1,1,15,-10,-2,.,
O=c1ccc(-c2ccc(S(=O)(=O)Nc3ccc(F)cc3)s2)n[nH]1,0,0,22,0,50*,-9%,
O=C1[C@H]2[C@@H](c3ccc(C(F)(F)F)cc3)N[C@]3(CCCN(Cc4ccccc4)C3=O)[C@H]2C(=O)N1Cc1ccccc1,.,0,.,.,.,.,
Cc1cccc(C(=O)Nc2nnc(-c3ccncc3)o2)c1,0,0,33,14,62*,-27%,
CC(CC(c1ccccc1)N1CCc2ccccc2C1)=NO (stereo not given),.,0,.,.,.,.,
CCCCCC(=O)N1C[C@@H](n2cc(COC(=O)c3ccccc3)nn2)[C@H](O)C[C@@H]1c1ccccc1,.,0,.,.,.,.,
COc1ccc(O)c(/C=N\NC(=O)CCn2nnc3ccccc32)c1,0,1,10,13,51*,-8%,
Cc1ccccc1CN1CCC(n2nccc2NC(=O)CCCc2ccccc2)CC1,1,0,27,7,0,.,
c1ccc(C2=Nn3c(nnc3-c3ccccn3)SC2)cc1,-1,0,17,98,61*,-9%,
CC(=O)c1c(C)[nH]c(C(=O)OCc2ccc(Br)cc2)c1C,-1,9.0*,10,-21,-6,.,aDG conf=0
Cc1cccc(NC(=O)CNC(=O)c2sc3ccccc3c2Cl)n1,0,1,0,-1,-4,.,
Cc1ccccc1C(=O)Nc1nnc(-c2ccco2)o1,-6,0,33,.,62*,-33%,
CCc1cnc(N2[C@H](C#N)[C@@H](c3ccc(C4=CCCCC4)cc3)[C@H]2CO)s1,.,.,.,.,11,.,
CC(C)C1Cc2c(sc3ncnc(NN)c23)CO1 (stereo not given),1,0,14,-15,61*,17µM*,
CCC1CCCCN1C(=O)CN1C(=O)c2ccccc2S1(=O)=O (stereo not given),1,3.3*,-1,-8,16,.,aDG conf=0
O=c1[nH][nH]c(=O)c2nc(Nc3ccccc3)ncc12,.,0,.,.,69*,-17%,
CCOC(=O)C1=C(c2ccccc2)Nc2ncnn2C1c1ccc(C(=O)O)cc1 (stereo not given),1,0,1,-12,-1,.,
O=C(N[C@H]1CC[C@@H](CCn2cc(-c3ccccn3)nn2)O[C@@H]1CO)c1cccnc1,.,.,.,.,83*,52µM*,
CC(=O)c1ccc(NC(=O)C(C)Sc2nnc(C3CC3)n2C2CC2)cc1 (stereo not given),-1,0,.,-5,-1,.,
COc1ccccc1Nc1ncccc1[N+](=O)[O-],1,0,12,241,0,.,
Cc1ccc([C@@H]2[C@@H]3C(=O)N(C)C(=O)[C@@H]3[C@]3(Cc4ccccc4)C(=O)N(Cc4ccccc4)CC(=O)N23)o1,0,0,-3,-5,-1,.,
SMILES,Bfl-1 A1 inh,aDG glyco act,AI-2 QS mod,SUMO Mot1 rescue,ARNT-TACC3 inh,ARNT Alpha ctr,others
O=C(CN1CC(=O)Oc2ccccc21)NCc1ccco1,0,0,21,91,61*,19µM*,
CCOC(=O)N1CCN(C(c2ccc(C(C)C)cc2)c2sc3nc(C)nn3c2O)CC1 (stereo not given),1,1,28,-11,-3,.,
O=C(O)c1ccc(/C=N/Nc2ccc(C(F)(F)F)cn2)cc1,.,0,25,.,1,.,
CC(NC(=O)c1ccc2ccccc2n1)c1ccc(Br)cc1 (stereo not given),0,0,6,-15,-9,.,
Cc1onc(-c2c(Cl)cccc2Cl)c1C(=O)Nc1ccc(N2CCOCC2)cc1,-7,0,25,0,+,-20%,
CS(=O)(=O)N1CCN(C(=O)c2cc(-c3cccnc3)nc3ccc(Cl)cc23)CC1,-1,1,-10,-2,2,.,
Oc1c(CN2CCOCC2)ccc2ccccc12,.,0,13,.,-2,.,
COc1cc(CNCc2ccccn2)ccc1OCc1ccc(Cl)cc1,0,0,18,25,53*,-30%,
Nc1nc(-c2ccccn2)nc(N)c1Cc1ccccc1F,0,2,84,-1,67*,22µM*,
Cc1ccc(-c2ccc([C@H]3[C@H]4CN(C(=O)Nc5ccccc5)CCCCN4[C@H]3CO)cc2)cc1,.,.,.,.,16,.,
CCCNC(=S)N1CCC(c2nc3cc(C)c(C)cc3[nH]2)CC1,0,0,11,-9,1,.,
O=C(N[C@H]1CC[C@H](CCn2cc(-c3ccccn3)nn2)O[C@H]1CO)c1cccnc1,.,.,.,.,85*,44µM*,
Cc1nc(C)c(C(=O)NCc2ccc(Cl)cc2)o1,0,0,23,-13,-6,.,
COc1ccc(S(=O)(=O)N2CCOC2CNC(=O)C(=O)NCCCn2ccnc2)cc1OC (stereo not given),0,0,33,3,59*,-23%,
C/C(=C\C(=O)c1ccccc1)Nc1ccc(N2CCOCC2)cc1,-5,0,13,38,39*,-27%,
COc1ccc(NC(=O)N(C)C[C@H]2OCCCC[C@@H](C)Oc3ccc(NS(=O)(=O)c4ccc(OC)cc4)cc3C(=O)N([C@@H](C)CO)C[C@H]2C)cc1,.,.,.,.,31,.,
Clc1ccc(OCc2nc(-c3ccccn3)no2)c(Br)c1,-6,0,16,12,-9,.,
c1ccc(-c2nnc(-c3ccccn3)nc2N2CCN(c3ccncc3)CC2)cc1,.,.,.,.,.,2.1µM*,
Oc1ccc(CN2CCc3ccccc3C2)c2cccnc12,1,0,78,-15,67*,3.7µM*,
Oc1ccccc1CNc1cnc2ccccc2c1,-3,1,12,-4,-1,.,
Cc1nnc(SCC(=O)Nc2nnc(-c3ccccc3)o2)s1,1,0,-3,676,56*,-31%,
N#Cc1cc2ccc(N3CCOCC3)cc2cc1C#N,-1,6.8*,14,18,29*,-16%,aDG conf=2
CCOc1ccccc1C(=O)OCC(=O)Nc1nnc(-c2ccccc2)o1,-1,0,62,0,54*,-31%,
